# AMA1 RON2 block = qHTS for Inhibitors of AMA1-RON; Towards Development of Antimalarial Drug Lead: Primary Screen. AlphaScreen AMA1-biotinylated RON2 peptide binding. Potency, µM (highest dose often 58.2 µM), hits mostly inhibitors. 360,000 tested, 0.2% active; note: nearly all actives have a fitted effect of over 45% in size
#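 AMA1 (3D7) with his tag at 25 nM final met compounds first, then biotinylated RON2 peptide at 25 nM; detection used donor plus acceptor beads, 10 µg/mL apiece, read by AlphaScreen after 30 min at room temperature.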
# Shiga toxin inh = A qHTS for Small Molecule Inhibitors of Shiga Toxin. 290,000 tested, 9.2% active. inhibition, % at 38.7 µM. Vero cells, Shiga toxin protein synthesis inhibition reporter; in the data active = inhibition mostly above about 28%, no sharp cut-off; inactive = mostly below about 43%
# AmpC inh detg = qHTS Inhibitors of AmpC Beta-Lactamase (assay with detergent); AID 485294, 2010; Potency, µM (doses to about 114 µM), most hits filed as inhibitors; 370,000 tested, 0.041% active; AmpC hydrolysis of nitrocefin, absorbance 480 nm, 0.01% Triton; note: nearly all actives have a fitted effect of over 25% in size
# Target sequence (P00811 whole entry, looked up): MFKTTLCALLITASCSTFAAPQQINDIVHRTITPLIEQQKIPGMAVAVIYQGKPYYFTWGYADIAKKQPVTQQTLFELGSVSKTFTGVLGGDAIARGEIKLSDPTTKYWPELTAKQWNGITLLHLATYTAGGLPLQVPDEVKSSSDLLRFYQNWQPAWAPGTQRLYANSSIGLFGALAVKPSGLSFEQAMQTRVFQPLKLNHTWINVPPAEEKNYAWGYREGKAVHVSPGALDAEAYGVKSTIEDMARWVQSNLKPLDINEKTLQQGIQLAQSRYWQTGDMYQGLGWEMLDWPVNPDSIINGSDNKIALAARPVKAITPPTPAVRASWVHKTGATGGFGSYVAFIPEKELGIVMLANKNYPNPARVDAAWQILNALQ
#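 20 mM phosphate pH 7.0 + 0.01% (detergent screen) or 0.0001% Triton X-100; 5.3 nM AmpC reagent; cpd preinc 15 min RT; nitrocefin (800 uM stock) to start; A480 q20 s × 4 min; Activity was normalised to no-enzyme and no-compound control wells.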
# AmpC inh no detg = qHTS Inhibitors of AmpC Beta-Lactamase (assay without detergent) | P00811 | AmpC nitrocefin hydrolysis, absorbance 480 nm, 0.0001% Triton | Potency, µM (doses to about 57.1 µM), hits mostly inhibitors | 330,000 tested, 0.52% active; note: nearly all actives have a fitted effect of over 20% in size
#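 AmpC (5.3 nM in the dispensed reagent) in 20 mM phosphate pH 7.0 with 0.01% (detergent screen) or 0.0001% Triton X-100 was preincubated with compounds for 15 min at room temperature. Nitrocefin was then added from an 800 uM solution, and hydrolysis was followed at 480 nm.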
# SARS PLP yeast = qHTS of Yeast-based Assay for SARS-CoV PLP; Potency, µM (series often up to 32.9 µM), usual class: activators; S. cerevisiae expressing SARS-CoV PLpro, growth rescue; 330,000 tested, 0.19% active; AID 485353, 2010; calls by dose curve; note: nearly all actives have a fitted effect of over 55% in size
# CHX counter = Cycloheximide Counterscreen for Small Molecule Inhibitors of Shiga Toxin; 300,000 tested, 12% active; cell reporter, cycloheximide protein synthesis inhibition counterscreen; max response, %; AID 2314, 2010; in the data active = max response mostly above about 13%, no sharp cut-off; inactive = mostly below about 14%; note: read at 38.3 µM for the half of the compounds with a filed dose
# Numbers stand for hits; - = inactive; ? = inconclusive; . = no result given. Many of the other results were omitted from the sample, so hits are more common in it than they were. Unless noted, calls come from the whole dose curve; as a rule, active = well fitted curve in the direction sought with a large enough effect; inconclusive = small, poorly fitted or top-dose-only effect, or another doubt; inactive = no such curve, though single readings can be large; an effect the other way counts as inactive or inconclusive.
SMILES,AMA1 RON2 block,Shiga toxin inh,AmpC inh detg,AmpC inh no detg,SARS PLP yeast,CHX counter
Cc1c(C)c2cc(Cl)c(O)c(CN3CCCC(C)C3)c2oc1=O (centres undefined),-,-,-,-,-,-
NC(=O)c1cc(-c2csc(-c3cccnc3)n2)ccc1O,-,60.5,?,-,-,-
CCOC(=O)Cc1csc(N/N=C\c2cccc(Br)c2)n1,-,51.9,-,-,-,11.2
COc1ccc(/C=C2\CCC(C3CCCC3)C2=O)cc1Cn1cccn1 (centres undefined),-,-,-,-,-,-
COc1ccccc1C1C=C(c2ccc(F)cc2)Nc2nc(-c3ccc(Cl)cc3)nn21 (centres undefined),.,.,-,.,.,.
CCc1ccc(NC(=O)CSc2nccn2-c2ccc(OC)cc2)cc1,.,.,-,.,.,.
Cc1noc(C)c1C(=O)Nc1nc(-c2ccccc2Cl)cs1,-,66,-,-,-,36
COc1ccc(NC(=O)N2c3ccc(OC)cc3C(C)=CC2(C)C)cc1,-,-,?,-,-,-
C/C(=N\Nc1ccccc1C(=O)O)c1ccncc1,-,42.9,-,-,-,18.3
COc1cc(OC)cc(-c2cc3ccc(OC)cc3cn2)c1,-,.,-,-,-,.
O=C(c1cc(-c2ccccc2Cl)on1)N1CCN(C(=O)c2ccco2)CC1,-,-,-,-,-,-
COc1ccc(C(CC(=O)Nc2ccccn2)N2Cc3ccccc3C2=O)cc1 (centres undefined),-,88.0,-,-,-,30.3
O=c1c(-c2ccc([N+](=O)[O-])cc2)coc2c(O)c(O)ccc12,-,57,-,-,-,23
Cc1nn(C)c(C)c1NC(=O)c1cc2nc(-c3ccco3)cc(C(F)(F)F)n2n1,-,-,-,-,-,-
COc1ccc(COc2ccc3c(C)cc(=O)oc3c2)cc1,-,133.7,-,-,-,66.6
Cc1ccc(OCC(=O)NNC(=O)Cn2nnc(-c3ccccc3)n2)cc1,-,-,-,-,-,-
Fc1ccc(OCc2nn[nH]n2)c(F)c1,-,-,-,-,-,-
COc1ccc(NC(=O)c2cc(C3CC3)on2)c(OC)c1,-,47.3,-,-,-,32.9
COC(=O)c1cc2c(=O)c3ccccc3oc2nc1/C=C/N(C)C,-,-,-,-,-,19
COc1ccc(CCNC(=O)c2cccc3c2C(=O)N(C2CCCCC2)C3)cc1OC,-,-,-,-,?,-
CCOC(=O)N1CCN(Cc2nc(-c3cccc(C)c3)no2)CC1,-,-,?,-,-,-
Cc1ccc2nc(-c3ccc(NC(=O)COC(=O)c4ccc([N+](=O)[O-])o4)cc3)sc2c1,-,91,-,?,-,53
Cc1nc2oc3ccc(F)cc3c(=O)c2cc1C(=O)NC(C)(C)C,-,128,-,-,-,41
CCC(C)NS(=O)(=O)c1ccc(NC(=O)CNCc2cccs2)cc1 (centres undefined),-,.,.,.,.,.
COc1cc(C)ccc1OCc1cc(C(=O)N(Cc2nccn2C)C(C)C)no1,-,86.5,-,-,-,73.4
SMILES,AMA1 RON2 block,Shiga toxin inh,AmpC inh detg,AmpC inh no detg,SARS PLP yeast,CHX counter
Fc1ccccc1CSc1nnc(-c2cccnc2)o1,-,110,-,-,-,48
N#Cc1nc(-c2cccc3ccccc23)oc1NCCN1CCOCC1,-,-,?,-,-,15.3
COc1ccc(Oc2cc(F)nc(N)n2)cc1,-,-,?,-,-,-
O=C(Cc1c(F)cccc1Cl)NC1=NCCS1,-,-,-,-,-,20
CCc1ccccc1NC(=O)c1nnn(CC(=O)Nc2c(C)cc(C)cc2C)c1N,.,.,-,.,.,.
COc1ccc(NC2=C(C(C)=O)C(c3ccc(N(C)C)cc3)C(C(C)=O)C(C)(O)C2)cc1 (centres undefined),-,-,-,-,-,-
Cc1ccc(-c2csc3nc4cc(C(N)=O)ccc4c(=O)n23)cc1,-,-,-,-,-,-
